Screens from PubChem.
APEX1 inh = blocks human APE1 abasic DNA cleavage | 0.35% of 350,000 active | Potency, µM (highest dose often 65.8 µM), usual class: inhibitors | P27695 | AID 2517 | recombinant APE1, TAMRA/BHQ-2 abasic DNA cleavage fluorescence; note: nearly all actives have a fitted effect of over 55% in size
Target sequence (P27695 whole entry, looked up): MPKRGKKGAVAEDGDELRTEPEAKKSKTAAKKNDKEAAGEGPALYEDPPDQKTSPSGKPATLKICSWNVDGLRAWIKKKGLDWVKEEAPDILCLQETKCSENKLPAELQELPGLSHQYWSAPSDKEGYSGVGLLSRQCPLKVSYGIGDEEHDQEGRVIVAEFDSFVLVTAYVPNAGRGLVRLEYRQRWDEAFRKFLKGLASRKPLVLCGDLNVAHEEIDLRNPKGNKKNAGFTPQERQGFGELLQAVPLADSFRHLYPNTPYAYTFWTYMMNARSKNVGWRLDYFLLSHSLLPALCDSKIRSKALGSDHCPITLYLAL
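Incision of a quenched TAMRA/BHQ-2 THF abasic-site duplex (50 nM) by 0.75 nM APE1, after 15 min compound preincubation, measured as fluorescence increase over three 60 s reads. Values normalized to buffer, DMSO and NSC13755 control wells.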
FEN1 inhibitor = inhibitors of human flap endonuclease 1. P39748. Recombinant FEN1 flap cleavage, fluorescence, 15 min. Potency, µM (highest dose often 114 µM), most hits filed as inhibitors. 0.35% of 390,000 active; note: nearly all actives have a fitted effect of over 65% in size
Target sequence (P39748 whole entry, looked up): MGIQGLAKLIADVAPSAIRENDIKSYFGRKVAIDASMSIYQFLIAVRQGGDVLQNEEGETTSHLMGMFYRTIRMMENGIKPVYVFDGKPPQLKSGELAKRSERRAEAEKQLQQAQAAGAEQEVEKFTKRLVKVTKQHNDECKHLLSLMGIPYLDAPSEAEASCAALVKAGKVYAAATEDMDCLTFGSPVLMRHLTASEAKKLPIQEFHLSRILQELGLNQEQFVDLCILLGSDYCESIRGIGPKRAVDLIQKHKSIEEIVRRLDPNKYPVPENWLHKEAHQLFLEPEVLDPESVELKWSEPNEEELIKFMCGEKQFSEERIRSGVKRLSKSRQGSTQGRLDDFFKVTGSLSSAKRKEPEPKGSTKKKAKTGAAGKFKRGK
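Concentration–response screening of FEN1 (10 nM): 15 min compound preincubation at room temperature, reaction started with 50 nM substrate and read at 0 and 15 min. Corrected, normalized data were fitted by a four-parameter Hill equation.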
WRN inhibitor = WRN helicase (human) inhibition; Q14191; WRN helicase unwinding, fluorescent forked duplex, kinetic; Potency, µM (doses to about 114 µM), actives largely listed as inhibitors; 0.46% of 360,000 active; note: nearly all actives have a fitted effect of over 55% in size
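Kinetic red-fluorescence monitoring (525/598 nm) tracks WRN helicase activity after 100 nM fluorophore-quencher forked duplex and 2 mM ATP are added to 20 nM enzyme pretreated 15 min at room temperature with compound.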
RECQ1 inh-1 = inhibitors of human RECQ1 DNA helicase; RECQ1 DNA unwinding, red fluorescence kinetic read; 0.54% of 240,000 active; P46063; Potency, µM (highest dose often 57.3 µM), actives largely listed as inhibitors; note: nearly all actives have a fitted effect of over 30% in size
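50 nM RECQ1T1 preincubated 15 min with compound in Tris pH 8.0 buffer with MgCl2, DTT, Tween-20 and 2.5 ug/ml poly(dI-dC); started with 200 nM TAMRA/BHQ-2 forked duplex and 2 mM ATP. Unwinding read as fluorescence (525/598 nm), two reads 2 h apart.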
BLM helicase inh = Bloom syndrome helicase (human) inhibition. P54132. recombinant BLM DNA unwinding, fluorescence dequenching. Potency, µM (doses to about 56.1 µM), most hits filed as inhibitors. 0.2% of 350,000 active; note: nearly all actives have a fitted effect of over 35% in size
RECQ1 conf = confirmation of human RECQ1 helicase inhibitors | shares compounds with RECQ1 inh-1 | RECQ1 helicase DNA unwinding, fluorescence | Potency, µM (titrated, usually from 229 µM), most hits filed as inhibitors | 28% of 610 active; note: nearly all actives have a fitted effect of over 45% in size
RECQ1 ADP FP = ADP displacement flagged in RECQ1 inhibitor counter-screen. 27% of 530 active. ADP fluorescence polarization displacement counterscreen. AID 2711. Potency, µM (highest dose often 228 µM), most hits filed as inhibitors. shares compounds with RECQ1 inh-1; note: nearly all actives have a fitted effect of over 45% in size
RECQ1 inh-2 = RECQ1 helicase inhibition confirmed, round 2. shares compounds with RECQ1 inh-1. recombinant RECQ1 DNA unwinding, red fluorescence. Potency, µM (top dose mostly 119 µM), most hits filed as inhibitors. 15% of 1,100 active. AID 504841; note: nearly all actives have a fitted effect of over 50% in size
Hits are given with their value; 0 = inactive; ? = inconclusive; - = not tested or not shown; [ ] = another dose, or the depositor's remark. Rows were chosen to be rich in hits. Some 0.87% of all compounds tested hit in one or more screens of this group. Calls come from the whole dose curve; as a rule, active = well fitted curve in the direction sought with a large enough effect; inconclusive = small, poorly fitted or top-dose-only effect, or another doubt; inactive = no such curve, though single readings can be large; an effect the other way counts as inactive or inconclusive.

SMILES	APEX1 inh	FEN1 inhibitor	WRN inhibitor	RECQ1 inh-1	BLM helicase inh	RECQ1 inh-2	others
COc1ccc(NC(=O)Cn2c(=O)ccc3cc(S(=O)(=O)N4CCCC4)ccc32)cc1Cl	-	0	-	-	0	-
CC(NC(=O)Nc1cc(Cl)ccc1Cl)c1c(-n2cccc2)sc2c1CCCC2 (centres undefined)	-	0	-	-	0	-
CCCCN(CCC(=O)O)c1ccc(/C=C/c2ccnc3ccccc23)cc1	-	0	-	-	-	-
CCNc1nc(NCC)n2c(SCC(=O)Nc3c(C)cccc3C)nnc2n1	?	0	0	-	-	-
O=C(CNS(=O)(=O)c1ccc(Br)cc1Cl)OCC(=O)c1ccc[nH]1	0	0	0	-	-	-
COc1cccc(C2=Nn3c(nnc3-c3ccccc3C)SC2)c1	0	-	-	0	0	-
CCOC(=O)c1cc2c(ccn2C)n1Cc1ccccc1C	0	0	0	28µM	0	?
CCN(CC)/[N+]([O-])=N/OCOC(=O)c1ccccc1OC(C)=O	-	0	-	-	-	-
CCn1c(SCC(=O)c2cc(C)n(CC3CCCO3)c2C)nc2ccccc21 (centres undefined)	0	0	0	40µM	0	0
COc1ccc(S(=O)(=O)Nc2ccccc2)cc1	-	0	0	-	-	-
CCCOc1ccc(CNC(=O)C(CC)n2nc(C)c3sc4ccccc4c3c2=O)cc1 (centres undefined)	-	0	-	-	0	-
O=[N+]([O-])c1cc(-c2nc(-c3ccccc3)no2)ccc1NCc1cccnc1	-	0	-	-	0	-
COc1ccc2cc(C(C)c3nc4ccccc4c(=O)n3N)ccc2c1 (centres undefined)	0	0	?	28µM	0	0
COc1cc(/C=C2\SC(=S)N(NS(=O)(=O)c3ccc(C)cc3)C2=O)cc(OC)c1OC	0	0	0	0	0	-
COc1ccccc1NC(=S)NC(=O)/C=C/c1ccco1	?	0	?	?	0	?
Cc1cc(=O)c2c(O)c3c(O)cc(O)c4c5c(O)cc(O)c6c(O)c7c(=O)cc(C)c8c1c2c(c34)c(c65)c78	3.2µM	-	-	0.56µM	20µM	-	RECQ1 conf=?;RECQ1 ADP FP=0.14µM
Cc1cc(C(=O)COC(=O)CNC(=O)c2ccco2)c(C)n1Cc1ccco1	?	0	0	?	0	0
COc1ccc(/C=C/c2ccc3ccccc3[n+]2C)c(OC)c1OC	-	0	-	-	-	-
Cc1ccc(S(=O)(=O)N(CC(=O)Nc2cccc(N(C)S(C)(=O)=O)c2)c2ccc(Cl)c(Cl)c2)cc1	0	0	0	7.1µM	0	0	RECQ1 conf=?;RECQ1 ADP FP=0
Cc1c(CC(=O)NCc2ccc(F)cc2)c(=O)oc2cc(O)c(Cl)cc12	-	0	-	-	0	-
CN(c1cccc(NC(=O)CN(c2ccc(Cl)c(Cl)c2)S(=O)(=O)c2ccccc2)c1)S(C)(=O)=O	0	0	0	0	0	-
CSc1ncc(C(=O)Nc2cc(Cl)ccc2C)c(-c2ccccc2)n1	-	0	-	-	0	-
N=C1SC(c2ccccc2)C(=O)N1c1ncc(Cc2ccccc2Cl)s1 (centres undefined)	0	0	?	25µM	0	?
COc1c(O)cc2oc(-c3ccc(O)cc3)cc(=O)c2c1O	?	0	0	0	0	-
Cc1cccc(Cc2c(C)nc3nc(SCc4ccccc4C)nn3c2C)c1	-	0	-	-	0	-
SMILES	APEX1 inh	FEN1 inhibitor	WRN inhibitor	RECQ1 inh-1	BLM helicase inh	RECQ1 inh-2	others
CCOC(=O)c1cc(S(=O)(=O)Nc2ccccc2OCC)[nH]n1	-	0	-	-	0	-
CN1CCc2nc3sc(C(=O)Nc4c(F)cccc4F)c(N)c3cc2C1	-	?	-	-	0	-
COc1ccc(CCNC(=O)C(C)n2nc(C)c3sc4ccccc4c3c2=O)c(OC)c1 (centres undefined)	-	?	-	-	0	-
Nc1ccc(C(=O)O)cc1S(=O)(=O)O	0	0	0	0	0	-
O=C(O)CSc1nnc(COc2ccc([N+](=O)[O-])cc2)n1-c1ccccc1	0	0	0	0	0	-
Cc1cc2nc(C)c(Cl)c(=O)n2[nH]1	0	0	0	?	0	0
Cc1ccc([C@H]2C(C(=O)O)=CC[C@@H](c3cccc(Cl)c3)N2S(=O)(=O)c2ccc(C)cc2)cc1	-	0	0	-	-	-
CCNc1ccc2c(Cl)cc(=O)oc2c1	0	0	0	35.5µM	0	0
Cc1ccc(Cn2c(=O)c3cccnc3n(Cc3ccc(F)cc3)c2=O)cc1	-	0	-	-	0	-
COc1cc(/C=C2\C(=O)ON=C2c2ccccc2)cc(Br)c1O	0	?	?	-	0	-
CC1=Nc2ccccc2/C1=C/c1nc(-c2ccc(C)s2)oc1O	0	0	0	?	0	?
COc1ccc(C2=Nn3c(nnc3-c3ccccc3OC)SC2)cc1O[C@H]1CCOC1	0	-	-	-	-	-
CCOC(=O)CN1C(=O)S/C(=C/C=C/c2ccc(N(C)C)cc2)C1=O	0	0	?	25µM	?	32µM
CC1=Nc2ccccc2/C1=C/c1sc(=N)n(-c2nccs2)c1O	0	?	?	18µM	0	-	RECQ1 conf=0;RECQ1 ADP FP=0
CC(=O)O[C@H]1CC[C@H]2[C@@H]3CCc4cc(O)ccc4[C@H]3CC[C@]12C	0	0	0	0	0	-
Nc1cc(S(=O)(=O)O)cc2ccc(S(=O)(=O)O)cc12	-	0	0	-	-	-
Cc1cc2nc3ccc(=[N+](C)C)cc-3sc2cc1N	?	22µM	-	16µM	16µM	16µM	RECQ1 conf=3.5µM;RECQ1 ADP FP=7.1µM
COc1ccc(/C=C2\SC(=S)N(C(Cc3ccccc3)C(=O)O)C2=O)cc1 (centres undefined)	0	0	?	0	0	-
Clc1ccc(C2=NCCN2)cc1	0	0	0	?	0	0
O=C(O)c1cccc(N2C(=O)c3ccc(Oc4ccc(Cl)cc4)cc3C2=O)c1	0	0	0	0	0	-
O=C(/C=C/c1ccco1)Nc1ccc(C(=O)N2CCOCC2)cc1	0	0	0	?	0	0
CCN1CCc2c(sc(NC(=O)CSc3ccccc3)c2-c2nc3ccccc3s2)C1	-	0	-	-	0	-
O=C(CSc1nnc(-c2ccncc2)n1Cc1ccco1)Nc1nc(-c2ccccc2)cs1	0	0	0	0	0	-	RECQ1 conf=0;RECQ1 ADP FP=0
Cn1cccc1/C=C1\SC(=S)N(NC(=O)c2ccccc2O)C1=O	0	0	?	0	0	-
CCCn1nnc(NC(=S)NC(=O)/C=C/c2ccco2)n1	?	?	?	?	0	0
O=C1CSC(=S)N1/N=C/c1ccc(O)c(O)c1O	0.35µM	2.8µM	10µM	2.2µM	?	-	RECQ1 conf=?
